Bioassay records deposited in PubChem by National Center for Advancing Translational Sciences (NCATS).
KAT2A inh: blocks human GCN5L2 histone acetyltransferase; hit rate 0.21% among 390,000; Q92830; Potency, µM (highest dose often 58.9 µM), for the others: top-dose activity change, negative = inhibition, most hits filed as inhibitors; GCN5L2 HAT assay, ThioGlo1 CoA-SH fluorescence; note: % is set by controls: 0 for no effect and ±100 for the full control effect
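ThioGlo1-coupled HAT assay: 20nM GCN5L2, 70uM acetyl-CoA, 75uM H3(1-25) peptide, pH 7.5. Fluorescence read at 340/540nm at start and after 20 min at room temperature.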
Tb PFK inh: T. brucei PFK enzyme inhibition; Potency, µM (highest dose often 57.5 µM), for the others: at the top dose activity, negative = inhibition, hits mostly inhibitors; O15648; hit rate 0.17% among 330,000; T. brucei PFK, ADP-Glo luminescence;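 note: 0% = uninhibited 1x PFK enzyme wells and -100% = no-enzyme wells; nearly all actives have a fitted effect of over 60% in size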
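In TEA buffer at pH 8.0 with 5 mM MgCl2, enzyme (1.25 nM) converted F6P (0.5 mM) and ATP (0.1 mM) for 45 min at room temperature. ADP product was read by luciferase luminescence.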
ERG Ets-DNA blk: blocks human ERG Ets domain binding to DNA; Potency, µM (series often up to 76.9 µM), without a hit: at the top dose FP activity, negative = inhibition, usual class: inhibitors; AID 624246; hit rate 0.028% among 370,000; fluorescence polarization, His-ERG Ets domain / labelled DNA; P11308; active = well fitted inhibition curve with a large enough effect in the polarisation, with a control signal flat; inconclusive = small, poorly fitted or top-dose-only effect, or effect the other way, or a change in a side signal; inactive = no such curve, though single readings can be large or run the other way; the % refers to the polarisation;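 note: polarization taken with two DNA probes labelled with fluorescein and Texas red; % of control where 0% means no effect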
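His-tagged ERG Ets domain (1 uM in the protein solution; 300mM KCl, 50mM Tris-HCl, 1mM EDTA, 1mM DTT, pH 7.5) received compound, then a probe mix of 5 nM fluorescein-DNA and 100nM Texas-615-DNA. Fluorescence polarization was read for both dyes.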
ASM inhibitor: blocks human secretory acid sphingomyelinase | P17405 | placental ASM, HMU-PC fluorogenic substrate, 60 min | Potency, µM (top dose mostly 57.5 µM), without a hit: top-dose activity change, negative = inhibition, usual class: inhibitors | hit rate 0.006% among 340,000 | AID 504937
Target sequence (P17405 47-631 limits assumed): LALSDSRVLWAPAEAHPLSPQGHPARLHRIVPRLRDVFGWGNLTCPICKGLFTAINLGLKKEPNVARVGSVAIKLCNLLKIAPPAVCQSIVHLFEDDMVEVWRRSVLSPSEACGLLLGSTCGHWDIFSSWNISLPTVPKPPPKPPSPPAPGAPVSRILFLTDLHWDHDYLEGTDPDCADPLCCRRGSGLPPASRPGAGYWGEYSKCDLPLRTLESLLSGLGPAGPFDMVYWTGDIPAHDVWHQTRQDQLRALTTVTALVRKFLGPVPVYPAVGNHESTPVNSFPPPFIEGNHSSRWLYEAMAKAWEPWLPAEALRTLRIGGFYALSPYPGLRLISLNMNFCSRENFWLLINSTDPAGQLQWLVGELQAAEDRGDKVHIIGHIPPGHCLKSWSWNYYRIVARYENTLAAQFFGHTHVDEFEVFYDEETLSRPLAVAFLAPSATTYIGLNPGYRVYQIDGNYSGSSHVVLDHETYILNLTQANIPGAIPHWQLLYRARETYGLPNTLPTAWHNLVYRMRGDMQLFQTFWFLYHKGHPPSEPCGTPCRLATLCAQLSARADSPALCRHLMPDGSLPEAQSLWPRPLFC
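qHTS format. ASM enzyme prepared from human placenta hydrolyses the fluorogenic substrate HMU-PC0 (9 uM final) over 60 min at 37 °C after a 10 min compound preincubation.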
p53 reactivation: restores transcriptional activity of mutant p53; H1299 p53-A138V BP100-luciferase reporter, luminescence, 24 h; hit rate 0.063% among 320,000; Potency, µM (top dose mostly 92.2 µM), without a hit: at the top dose activity change, positive = activation, hits mostly activators; note: % of control where 0% means no effect; nearly all actives have a fitted effect of over 45% in size
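p53-null H1299 cells stably carrying temperature-sensitive p53-A138V and a BP100-luciferase reporter were pinned with compounds (4-point, 1:5 series) and held 24 hrs at 37 deg C. Luminescence was read 10 min after detection reagent.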
AT treatment: potential ataxia-telangiectasia treatment. F2112 A-T fibroblasts, KAP-1 phosphorylation AlphaLISA; neocarzinostatin DNA damage 30 min before lysis. Potency, µM (titrated, usually from 57.5 µM), without a hit: at the highest dose activation, hits mostly activators. hit rate 0.19% among 320,000; note: % of control where 0% means no effect; nearly all actives have a fitted effect of over 45% in size
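hTERT-immortalized A-T patient fibroblasts (F2112), 500 cells/well in OPTI-MEM, 1% FBS, got compounds for 60 min, then NCS for 30 min at 37C. Lysates were then assayed for phospho-KAP-1 by AlphaLISA (anti-pKAP1 donor, anti-KAP1 acceptor beads), 6 hr at 25C.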
* = called active by the depositor; i = inactive; ? = inconclusive; / = no result given; ! = not confirmed by another sample. A selection: hits, their analogues and other compounds. The true share with any hit is near 0.55%. Unless noted, calls come from the whole dose curve; as a rule, active = well fitted curve in the direction sought with a large enough effect; inconclusive = small, poorly fitted or top-dose-only effect, or another doubt; inactive = no such curve, though single readings can be large; an effect the other way counts as inactive or inconclusive. Potency is the fitted concentration of half-maximal effect.

SMILES | KAT2A inh | Tb PFK inh | ERG Ets-DNA blk | ASM inhibitor | p53 reactivation | AT treatment
COc1ccc(-c2csc(Nc3ncccc3C)n2)cc1OC | -7% | 16% | -8% | -8% | ? | 1%
C/C(NC(=O)c1ccccc1F)=C1\C(=O)C[C@@H]2[C@H]1C2(C)C | -8% | 2% | 13% | -4% | 13µM* | 1%
COc1ccc(CNC(=O)CSc2n[nH]c(-c3ccc(OC)cc3)n2)cc1 | -7% | / | -10% | / | / | /
COC(=O)CCc1c(C)c(C(=O)c2cc(OC)c(OC)c(OC)c2)c2ccccn12 | -2% | -6% | -3% | -7% | -8% | 3.5µM*
COc1cc(Cl)c(C)cc1NC(=O)CSc1ncc(S(=O)(=O)c2ccc(C(C)(C)C)cc2)c(=O)[nH]1 | 18µM* | / | 1% | / | / | /
O=C(Nc1ccc(-c2nc3cccnc3s2)cc1)c1cccnc1Cl | -11% | 7% | 0% | 24% | 19% | 14µM*
O=C(NCCc1cccs1)C1CC(c2cccc(F)c2)=NO1 (stereo unspecified) | -1% | -9% | -11% | -1% | -2% | 40µM*
COc1ccc(-c2cc(C(F)(F)F)nc(N3CCCCC3)n2)cc1OC | -27% | 1% | -5% | 29% | 4% | 35µM*
O=C(Nc1ccc(-c2nc3cccnc3s2)cc1)c1ccc(Cl)nc1 | -10% | 1% | -4% | 41% | 6% | 2%
CCCCN(CC)c1nc(-c2ccccc2F)nc2ccccc12 | -6% | / | -3% | / | / | /
Cc1noc(C)c1-c1nc(NCc2cccs2)c2ccccc2n1 | 22µM* | / | / | / | / | /
Cc1cccc(CCNC(=O)c2cc3c(=O)[nH]c4ccc(C)cc4c3s2)c1 | 1% | / | 2% | / | / | /
c1ccc(-c2noc(-c3ccco3)n2)nc1 | 4% | -18% | -4% | 1% | 22µM* | 4%
Clc1ccccc1-c1nc(NC2CCNCC2)c2ccccc2n1 | 28µM* | / | / | / | / | /
CCOC(=O)c1cc(-c2ccc(N3CCOCC3)cc2)nn1-c1ccccc1 | -4% | 0% | -4% | ? | 5% | -4%
O=C(Nc1ncc2c(n1)-c1ccccc1CC2)c1ccc(Cl)cc1 | -6% | 2% | 0% | -2% | -2% | -3%
Cc1ccc(S(=O)(=O)N(CCc2ccccc2)CC(=O)Nc2ccc(Br)cc2)cc1 | 1% | / | 0% | / | / | /
COc1ccc(-c2cc(=O)c3ccccc3o2)cc1OC | 35µM* | / | / | / | / | /
COc1ccccc1C1=NC(c2ccccc2)CN1c1ccccc1 (stereo unspecified) | -2% | 3% | 8% | i | 2% | 28µM*
COc1ccc(N2CCN(C(=O)CSc3ncn[nH]3)CC2)cc1 | -2% | 5% | 2% | 4% | -3% | -2%
CC1(C)OC[C@@H]2O[C@@]3(C(=O)O)OC(C)(C)O[C@@H]3[C@@H]2O1 | -3% | / | / | / | / | /
CC(C)CCNC(=O)C1CCN(C(=O)c2cc3sccc3n2Cc2ccc(Cl)cc2)CC1 | -7% | / | -1% | / | / | /
Cc1c(O)ccc2cc(S(=O)(=O)c3ccccc3)c(=O)oc12 | ? | -5% | 3% | i | 2% | 13µM*
COc1cc(/C=C/C(=O)NC(=O)c2ccccc2O)ccc1O | -1% | 0% | 2% | -6% | -10% | 0%
O=C1NN(c2ccccc2)C(=O)/C1=C\c1cccc(OC(=O)c2cccs2)c1 | -16% | 13% | 5% | -13% | 0% | 5%
Cc1ccc2c(c1)-c1c(cnn1CC(=O)N1CCN(c3cc(Cl)ccc3C)CC1)CO2 | 0% | / | -6% | / | / | /
CC(=O)NNC(=O)CN1C(=O)/C(=C/c2ccccc2)SC1=S | 18% | 15% | 19% | -3% | 3% | 3.2µM*
